Screening data: PubChem BioAssay, several laboratories
Compounds with a hit are over-represented: about 7% of the library has one in this group of screens.
proKLK7 act = activators of human kallikrein-7 zymogen; P49862; purified proKLK7, EDANS-DABCYL substrate fluorescence; 100% is mature enzyme control, 0% vehicle; activation, % at 7 µM; 0.9% of 370,000 active; AID 652039;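 active = activation above the mean of all tested compounds plus 3 SD, computed per campaign excluding outliers beyond control limits, cut at about 13% in these data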
Target sequence (P49862 whole entry, looked up): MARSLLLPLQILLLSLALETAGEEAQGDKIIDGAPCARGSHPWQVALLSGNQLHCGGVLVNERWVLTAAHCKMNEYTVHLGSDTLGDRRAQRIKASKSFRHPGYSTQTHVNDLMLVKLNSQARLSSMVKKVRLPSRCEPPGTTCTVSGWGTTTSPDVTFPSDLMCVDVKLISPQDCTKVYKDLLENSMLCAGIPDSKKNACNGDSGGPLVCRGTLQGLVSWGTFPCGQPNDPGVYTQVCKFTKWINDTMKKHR
ADAM10 inh = ADAM10 inhibition, QFRET primary screen; 0.62% of 370,000 active; recombinant ADAM10, EDANS/DABCYL FRET peptide cleavage, 3 h; inhibition, % at 7 µM;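 active = inhibition above a per-campaign cutoff equal to the mean of compounds falling between control-based bounds plus 3 SD, cut at about 20% in these data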
AHR activator = activates the human aryl hydrocarbon receptor; 2.5% of 320,000 active; AHR-responsive luciferase reporter cells, luminescence; activation, % at 5 µM; P35869; AID 2796; in the data active = activation above about 47%
ADAM17 inh = inhibits human ADAM17. P78536. recombinant ADAM17, EDANS/DABCYL FRET peptide cleavage. inhibition, % at 6.95 µM. 0.83% of 370,000 active. AID 720648;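 active = inhibition above the mean of compounds lying between control limits plus 3 SD, set per campaign, cut at about 8.5% in these data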
GRIN3A LBD mod = NR3A (human) ligand-binding domain modulation | NR3A LBD differential scanning fluorimetry, Tm shift; 0% = protein alone, 100% = glycine-bound protein | Tm shift relative to glycine control, % at 25 µM | 2.5% of 340,000 active | AID 1259313;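 active = melting temperature shift of at least 10% of the positive control shift, at one fixed dose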
rCAG binder = r(CAG) repeat RNA binding | inhibition, % at 3 µM | 1.3% of 370,000 active | TO-PRO-1 dye displacement fluorescence;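 active = inhibition above the plate cutoff, the mean of all test compounds on that plate plus 3 SD, cut at about 35% in these data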;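 note: higher means more dye released from RNA so lower well fluorescence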
A number is an active result; – = inactive; · = no result given; ! = not active in a repeat.

SMILES | proKLK7 act | ADAM10 inh | AHR activator | ADAM17 inh | GRIN3A LBD mod | rCAG binder
CS(=O)(=O)N(CC(O)Cn1c2ccccc2c2ccccc21)c1ccccc1 (stereo not drawn) | – | – | – | – | – | –
Cc1ccc(CC(=O)Nc2ccc(F)c([N+](=O)[O-])c2)cc1C | – | – | – | – | – | –
CNc1cc([N+](=O)[O-])ccc1N/C=C/C(=O)c1cccs1 | – | – | 74 | – | – | –
O=C(CSc1nc2ccc(Cl)cc2o1)NCc1ccc2c(c1)OCO2 | – | – | – | – | – | –
COc1cccc(C(=O)N[C@H](C(=O)N2CCC[C@H]2C(=O)NC2CCCC2)c2ccccc2)c1 | – | – | · | – | · | –
CC(=O)Nc1ccc(C(=O)NCCc2ccccc2)cc1 | – | – | – | – | 15.8 | –
O=C(Nc1ccccc1)c1cccc(C(F)(F)F)c1 | – | – | – | – | – | –
NCCCC(C(=O)O)N(C(=O)OCc1ccccc1)C(=O)OCc1ccccc1 (stereo not drawn) | – | – | · | – | · | –
COc1ccccc1N(C)S(=O)(=O)c1ccc(C(=O)OCC(=O)c2c[nH]c3ccccc23)cc1 | – | – | – | – | 23 | –
O=C(CCS(=O)(=O)c1ccccc1)Nc1ccc(F)cc1Cl | – | – | · | – | · | –
CCCC1CCC2(CCCN2CCOC(=O)Nc2ccccc2C)CC1 (stereo not drawn) | · | – | · | – | · | ·
C=CC[C@H]1c2ccccc2[C@H]2N3N=Cc4ccccc4[C@H]3[C@H](CCCC)C(=O)N2N1C(=O)NCc1ccccc1 | – | – | · | – | · | –
FC(F)Sc1ccc(NC(=S)NCc2ccccc2)cc1 | – | – | – | – | 12.4 | –
O=C1c2ccccc2/C(=C\c2ccc3[nH]ccc3c2)N1c1ccccc1 | – | – | – | – | – | –
COc1ccc(C(=O)NC2CCCCCC2)cc1OC1CCN(C(C)=O)CC1 | – | – | – | – | – | –
CS(=O)(=O)N(Cc1ccc(C(=O)NN=C2CCCCCC2)cc1)c1ccccc1 | – | – | – | – | 12.7 | –
CCCCN(CC)CCCNC(=O)c1cc2c(=O)n(CC)c3ccccc3c2s1 | – | – | – | – | · | –
CCNC(=S)N(CCc1c(C)[nH]c2ccc(Cl)cc12)Cc1ccco1 | – | – | 47 | – | – | –
Cc1cccc(COCC(Cc2ccccc2)N2CCN(C(=O)c3ccc(Cl)c(Cl)c3)CCC2=O)c1 (stereo not drawn) | – | 28.2 | – | – | – | –
Cc1ccc(C(C)(C)C)cc1S(=O)(=O)Nc1nc2ccccc2nc1Cl | – | – | – | – | – | 63.0
CC(C)C(=O)NC(c1cccc([N+](=O)[O-])c1)c1ccc2cccnc2c1O (stereo not drawn) | – | – | – | – | – | –
COc1ccc(NC(=O)Nc2cnccn2)c(OC)c1 | – | – | – | – | – | –
Cc1nnc(SCC(=O)Nc2cc(-c3cc(C)c(C)cc3C)nn2-c2ccccc2)s1 | – | – | 104.3 | – | – | –
CCC[C@@H](/C=C/C(=O)OC(C)(C)C)Sc1ccc(N)cc1 | – | – | · | – | · | –
Nc1nonc1-n1nnc(C(=O)N/N=C/c2ccc3c(c2)OCO3)c1CSc1ccccc1 | – | – | – | – | 39 | –
SMILES | proKLK7 act | ADAM10 inh | AHR activator | ADAM17 inh | GRIN3A LBD mod | rCAG binder
Cc1ccc(OCC(=O)NCCNC(=O)c2cccnc2)cc1C | – | – | – | – | – | –
CCN(CC)C(=O)c1c(NC(=O)c2ccccc2)sc(C)c1C | – | – | – | – | – | –
CCCCCN1CCCCC(NC(=O)c2ccc3ccccc3c2)C1=O (stereo not drawn) | – | – | · | – | · | –
CC(C)c1ccc(C(O)Cc2nc3ccccc3n2C)cc1 (stereo not drawn) | – | – | 70 | – | – | –
Cc1cccc(C)c1NC(=O)C(C1CC1)n1c(-c2ccc(C(F)(F)F)cc2)nc2ccccc21 (stereo not drawn) | – | – | · | – | · | –
c1ccc(-c2cc(-c3ccccc3)n3ncnc3n2)cc1 | – | – | – | – | – | –
Cc1ccc(/C=N/NC(=O)c2nnn(-c3nonc3N)c2CSc2ccc(Cl)cc2)cc1 | – | – | – | – | 26 | –
CCCCNC(=O)c1ccc(CNc2c(N3CCC(C(=O)OCC)CC3)c(=O)c2=O)cc1 | – | – | – | – | 11! | –
COc1ccccc1NC(=O)c1ccccc1NC(=O)c1ccccn1 | – | – | · | – | – | –
O=C1N(CCCO)CCC12CCCCC2 | – | – | · | – | · | –
COC(=O)C1=CN(Cc2ccc(OC)cc2)C=C(C(=O)OC)C1c1ccsc1 | – | – | – | – | – | –
COc1cccc(Nc2nc(-c3ccccc3O)nc3ccccc23)c1 | – | – | – | – | 32 | –
O=C(CCN1C(=O)c2ccccc2C1=O)NCc1ccc(Cl)cc1 | – | – | – | – | – | –
COc1ccc(OCC(O)CNC(=O)c2ccc(OC)cc2)cc1 (stereo not drawn) | – | – | – | – | 31 | –
COCc1c(C(=O)Nc2ccc(Cl)cc2F)oc2ccccc12 | – | – | 71 | – | – | –
C=CCN(CC=C)C[C@@H]1CSCCS(=O)(=O)N1 | – | – | · | – | · | –
CC(=O)c1ccc(NC(=O)/C=C/c2ccc(C)cc2)cc1 | – | – | – | – | 20.5 | –
Cc1ccc(C(=O)Nc2ccc3nc(C)sc3c2)s1 | – | – | – | – | – | –
O=C(OCCN=C1NS(=O)(=O)c2ccccc21)C1CC(=O)N(c2ccc(Cl)cc2)C1 (stereo not drawn) | – | – | – | – | 24 | –
C/C(=N\NC(=O)CNc1cccc(C)c1)c1ccc(Br)s1 | – | – | 71 | – | 12 | –
CC1(C)C2CC=C(/C=N/NC(=S)Nc3cccnc3)C1C2 (stereo not drawn) | – | – | 65 | – | – | –
N#Cc1ccccc1NC(=O)CC1CCCCC1 | – | – | – | – | – | –
CN(C)c1ccc(N(C)C)c(C(O)(c2ccccc2)c2ccccc2)c1 | – | – | · | – | · | –
CC(C)[C@H]1COc2c3ccccc3nn21 | – | – | · | – | · | –
C/C(=N\NC(=O)c1ccccc1O)c1ccc(NC(=O)c2ccccc2)cc1 | – | – | · | – | 11 | –
SMILES | proKLK7 act | ADAM10 inh | AHR activator | ADAM17 inh | GRIN3A LBD mod | rCAG binder
CSc1ccc(CN(C)CC(=O)Nc2c(F)cccc2F)cc1 | – | – | – | – | – | –
CN(C)c1ccc(C(O)Cc2nc3ccccc3n2C)cc1 (stereo not drawn) | – | – | 60 | – | – | –
CCOC(=O)Cc1csc(NC(=O)Nc2ccc(F)cc2)n1 | – | – | – | – | – | –
O=c1c2ccccc2nnn1-c1ccc(Br)cc1 | – | – | 117 | – | – | –
Cc1ccc(CNS(=O)(=O)c2ccc3c(c2)OCCO3)cc1 | – | – | – | – | 16 | –
CN(CCOC(=O)c1cccs1)C1CN(Cc2cn(Cc3ccccc3Cl)nn2)S(=O)(=O)C1 (stereo not drawn) | – | – | · | – | · | –
Cc1ccsc1/C=N/n1c(-c2ccccn2)n[nH]c1=S | – | – | 50.8 | – | – | –
C/C(=N\Nc1nc(Cl)c(Cl)cc1Cl)c1ccc(S(=O)(=O)NCc2ccco2)cc1 | – | – | 49 | – | – | –
